SMILES strings stand for the structures. A number with no mark means an inactive call. Inconclusive results are not listed. Calls of active or inactive are those of the source. Unless noted, the call rests on the fitted dose curve; in most records, active means well fitted curve in the direction sought with a large enough effect; inconclusive means small, poorly fitted or top-dose-only effect, or another doubt; inactive means no such curve, though single readings can be large; an effect the other way counts as inactive or inconclusive. Numbered stars: 1 amine (or outer) side, 2 acyl side, 3 side chain; on linkers, the order of the positions; unused ones are H or OH. Bridge positions count the residues as written; N and C are the ends. Square brackets hold non-standard residues; d marks the D form. Peptide text beside a SMILES is read from it. I, II: the chains in the order shown. Actinocin(9to1) = Cc1c2oc3c(C)ccc(C(=O)[*:1])c3nc-2c(C(=O)[*:2])c(N)c1=O; NMeV = CN[C@H](C(=O)O)C(C)C; Sar = CNCC(=O)O

Data on 21 compounds can be found in PubChem BioAssay (NCATS).

Assay [1] is described as follows: Confirmation and Secondary Assay for Modulators of Hemoglobin Beta Chain Splicing at IVS2 654 locus (AID 910).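 Further: HeLa cells stably carrying EGFP split by mutant beta-globin IVS2-654 intron; % of control where 0% means no effect.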 The method in brief: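 HeLa cells stably expressing EGFP interrupted by β-globin IVS2-654 intron, seeded overnight in Opti-MEM/2% FCS, then treated 2 days at 37 °C. Restored splicing read as total peak GFP intensity per well by laser scanning cytometry (488 nm excitation, 500–520 nm emission); 500 nM antisense PNA as control.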

Assay [2] in a line: Cell Viability - LYMP2-001 (AID 921).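 Further: cells exposed to compound for 24 h at 37 °C; nearly all actives have a fitted effect of over 70% in size.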 Further: potency means the concentration at half of the fitted maximal effect. The method in brief: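 Steps: seed 2500 lymphoblastoid cells/well; 5 hr, 37 C; add compound; 24 hr, 37 C; CellTiter-Glo reagent, 30 min room temperature; read luminescence. Concentration-response modeled by Hill equation for AC50.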
Assay [3] is described as follows: Confirmation and Secondary Assay for Modulators of Hemoglobin Beta Chain Splicing at IVS2 705 locus (AID 930).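 Further: HeLa cells stably expressing the EGFP-705 splicing reporter; GFP fluorescence per well restored by corrected splicing of the IVS2-705 intron in EGFP; series mostly up to about 46 µM; % of control where 0% means no effect.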 The method in brief: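 Stable HeLa line with EGFP disrupted by mutant beta-globin intron 2 (705). Overnight attachment, then 2 days of compound at 37C, 5% CO2. Signal: peak GFP intensity summed over objects 5-250 µm.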
Assay [4] is described as follows: MultiTox-Fluor Cytotoxicity Assay - LYMP1-001 - Live Cells (AID 947). Further: potency means the concentration at half of the fitted maximal effect.
Assay [5] can be described thus: Cell Viability - LYMP1-002 - Assay at 16 hr (AID 948). Further: potency means the concentration at half of the fitted maximal effect. In short, it runs like this: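 Seed 2500 LYMP1-002 cells per well in complete medium and hold 5 hr at 37 C. Add compound across a concentration series and incubate 16 hr at 37 C. Add CellTiter-Glo, wait 30 min at room temperature, read luminescence.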
Assay [6] is described as follows: MultiTox-Fluor Cytotoxicity Assay - LYMP1-002 - Live Cells (AID 955). Further: potency means the concentration at half of the fitted maximal effect. In short, it runs like this: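 Cells were seeded at 2500 per well and incubated 5 hr. Compounds were then added for 16 hr at 37 C, followed by MultiTox-Fluor reagent for 60 min at room temperature and fluorescence reading of viable-cell protease signal.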
Assay [7] is described as follows: MultiTox-Fluor Cytotoxicity Assay - LYMP1-003 - Dead Cells (AID 961). Further: nearly all actives have a fitted effect of over 70% in size. Further: potency means the concentration at half of the fitted maximal effect. In short, it runs like this:
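LYMP1-003 human lymphoblastoid cells (2500/well) exposed to compound 16 h at 37 C in complete medium; dead-cell protease read with bis-AAF-R110 fluorescence (Ex/Em 485/520) after 60 min at room temperature. Normalized to DMSO and 15 uM tetraoctylammonium bromide; AC50 from Hill fit.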

A short description of assay [8]: Cell Viability - LYMP1-003 - Assay at 24 hr (AID 963). Further: potency means the concentration at half of the fitted maximal effect. In short, it runs like this: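 Cytotoxicity is scored as a concentration-dependent fall in ATP-linked luciferase signal in human lymphoblastoid LYMP1-003 cells treated 24 hr at 37 C in complete culture medium.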
A short description of assay [9]: Cell Viability - LYMP1-003 - Assay at 40 hr (AID 964). Further: nearly all actives have a fitted effect of over 60% in size. Further: potency means the concentration at half of the fitted maximal effect. The method in brief:
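Luminescent ATP signal (CellTiter-Glo) served as the viability read-out after 40 hr compound treatment of human lymphoblastoid LYMP1-003 cells at 37 C. Decreases in ATP were fitted with the Hill equation to give AC50.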

The nature of assay [10]: qHTS Assay for Identification of Small Molecule Agonists for Thrombopoietin (TPO) Signaling Pathway (AID 917). Further: on the % scale 0 is the no-effect control and ±100 the full control effect. The method in brief:
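Cell-based luciferase reporter screen. Mouse Ba/F3 line stably expressing human TPO receptor; IL-3 removed overnight before plating. Co-treatment with compound and EC50 TPO (26 pM), 24 hrs at 37 C, then luminescence.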

Assay [11] addresses Muscarinic acetylcholine receptor M1 (Rattus norvegicus) (UniProt P08482). The assay can be described thus: qHTS Assay for Antagonists of Acetylcholine Muscarinic M1 Receptor: Kinetic Measurement of Intracellular Calcium Response (AID 943).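 Further: Fluo-4 calcium signal as peak divided by basal fluorescence over 4 min; series mostly up to about 35 µM; nearly all actives have a fitted effect of over 75% in size.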 In short, it runs like this:
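Antagonism is measured as inhibition of the carbachol-evoked calcium rise in CHO cells transfected with rat M1. Cells are dye-loaded, exposed to compound for 10 min, then stimulated with 100 nM carbachol (EC80).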

The target is the same in assay [12]. As to the kind of experiment: qHTS Assay for Antagonists of Acetylcholine Muscarinic M1 Receptor: Measurement of IP-One Response (AID 944). Further: nearly all actives have a fitted effect of over 75% in size. In short, it runs like this:
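Antagonist mode with rat M1 receptor transfected into CHO cells. Compound is added first for 10 min, carbachol at its EC80 follows for 30 min, and lysis reagents then allow TR-FRET detection of accumulated IP1.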

The target in assay [13] is Pyruvate kinase (Leishmania mexicana) (UniProt Q27686). The assay can be described thus: qHTS Validation Assay for Inhibitors of Leishmania Mexicana Pyruvate Kinase (AID 945).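 Further: 0% = DMSO only neutral control wells.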 The method in brief: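 Mutant LmPYK (E451W), 0.2 nM, plus 0.5 mM PEP and 0.1 mM ADP in 50 mM imidazole pH 7.2 containing 0.01% Tween 20 and 0.05% BSA. Incubated 1 h at room temperature; luminescence via PKLight, normalized to DMSO.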

For assay [14], the target named is Cytochrome P450 2C19 (Homo sapiens) (UniProt P33261). As to the kind of experiment: qHTS Assay for Inhibitors and Substrates of Cytochrome P450 2C19 (AID 899). Further: potency means the concentration at half of the fitted maximal effect; nearly all actives have a fitted effect of over 60% in size. In short, it runs like this:
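Luminescent read-out of luciferin formed from Luciferin-H EGE (10uM, equal to KM). Enzyme 5nM in 50mM KPO4; compound added, 10 min at 37C, then NADPH regenerating system for 60 min at 37C. Full inhibition defined by 57uM ketoconazole.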

The nature of assay [15]: Cell Viability - LYMP2-003 (AID 965).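 Further: cells exposed to compounds for 24 h before reading; 0% = DMSO only and full effect = 92 µM tetraoctylammonium bromide; nearly all actives have a fitted effect of over 50% in size.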 The method in brief:
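Seed 2500 lymphoblastoid cells/well; incubate 5 hr, 37 C; add compounds; incubate 24 hr, 37 C; add CellTiter-Glo, 30 min RT; read luminescence. AC50 from Hill fit.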

Assay [16] is described as follows: MultiTox-Fluor Cytotoxicity Assay - LYMP1-002 - Dead Cells (AID 960). Further: potency means the concentration at half of the fitted maximal effect; nearly all actives have a fitted effect of over 60% in size. In short, it runs like this: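 Cells were plated, rested 5 hr, then treated with compound dilution series for 16 hr at 37 C. After adding substrate reagent and 60 min at room temperature, dead-cell protease fluorescence gave concentration-response curves fitted by the Hill equation.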
A short description of assay [17]: qHTS Assay for Identification of Small Molecule Agonists for Hypoxia Response Element Signaling Pathway (AID 914; active means well fitted activation curve with a large enough effect in the signal ratio, with a control signal flat, not every such curve was filed as active; the % refers to the signal ratio; further: % of control where 0% means no effect). As to conditions: ME-180 (cervical carcinoma) HRE-bla reporter, beta-lactamase ratio, CoCl2, 17 h; stronger effect = higher value. In short, it runs like this: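 Reporter activity (beta-lactamase, CCF4 460nm/530nm ratio) in HRE-bla ME-180 cells is recorded after 17 h compound exposure with EC50 CoCl2 at 37 degrees Celsius. AC50 values come from titration data.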

Assay [18] is described as follows: Cell Viability - LYMP2-004 (AID 966).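 Further: cells exposed to compound for 24 h; plate controls were DMSO only for no effect and tetraoctylammonium bromide control for full effect; nearly all actives have a fitted effect of over 65% in size.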 In short, it runs like this: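 qHTS cytotoxicity: human lymphoblastoid line, 24 hr compound treatment, 37 C, complete medium. Viability read as cellular ATP via luciferase luminescence; tetraoctylammonium bromide served as positive control.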

Muscarinic acetylcholine receptor M1 (Rattus norvegicus), sequence (P08482 whole entry, looked up): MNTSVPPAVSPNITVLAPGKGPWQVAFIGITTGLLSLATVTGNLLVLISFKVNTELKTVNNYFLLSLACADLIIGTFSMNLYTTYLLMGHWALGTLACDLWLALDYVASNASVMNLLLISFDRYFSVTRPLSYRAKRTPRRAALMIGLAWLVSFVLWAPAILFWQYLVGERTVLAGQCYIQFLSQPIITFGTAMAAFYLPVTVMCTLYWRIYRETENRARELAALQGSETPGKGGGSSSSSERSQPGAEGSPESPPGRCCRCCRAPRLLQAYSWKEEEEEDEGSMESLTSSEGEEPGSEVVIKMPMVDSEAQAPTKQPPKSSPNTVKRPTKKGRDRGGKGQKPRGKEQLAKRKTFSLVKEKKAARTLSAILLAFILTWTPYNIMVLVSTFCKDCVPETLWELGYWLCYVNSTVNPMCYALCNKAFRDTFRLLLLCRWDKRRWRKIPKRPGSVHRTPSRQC
Pyruvate kinase (Leishmania mexicana), sequence (Q27686 2-499 E452W): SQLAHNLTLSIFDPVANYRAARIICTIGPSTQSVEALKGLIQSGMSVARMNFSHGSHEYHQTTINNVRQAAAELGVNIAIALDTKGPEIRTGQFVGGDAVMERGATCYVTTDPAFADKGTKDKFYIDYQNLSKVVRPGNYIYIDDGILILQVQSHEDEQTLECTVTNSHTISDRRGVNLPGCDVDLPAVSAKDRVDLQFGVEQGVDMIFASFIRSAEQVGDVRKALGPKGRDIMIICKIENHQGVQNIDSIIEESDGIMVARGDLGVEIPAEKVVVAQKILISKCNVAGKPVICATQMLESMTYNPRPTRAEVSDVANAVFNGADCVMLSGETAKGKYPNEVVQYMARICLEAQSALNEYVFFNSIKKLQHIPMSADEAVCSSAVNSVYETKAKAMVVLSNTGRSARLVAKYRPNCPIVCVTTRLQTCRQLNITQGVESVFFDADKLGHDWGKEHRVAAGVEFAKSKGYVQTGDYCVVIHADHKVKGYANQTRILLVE
Cytochrome P450 2C19 (Homo sapiens), sequence (P33261 whole entry, looked up): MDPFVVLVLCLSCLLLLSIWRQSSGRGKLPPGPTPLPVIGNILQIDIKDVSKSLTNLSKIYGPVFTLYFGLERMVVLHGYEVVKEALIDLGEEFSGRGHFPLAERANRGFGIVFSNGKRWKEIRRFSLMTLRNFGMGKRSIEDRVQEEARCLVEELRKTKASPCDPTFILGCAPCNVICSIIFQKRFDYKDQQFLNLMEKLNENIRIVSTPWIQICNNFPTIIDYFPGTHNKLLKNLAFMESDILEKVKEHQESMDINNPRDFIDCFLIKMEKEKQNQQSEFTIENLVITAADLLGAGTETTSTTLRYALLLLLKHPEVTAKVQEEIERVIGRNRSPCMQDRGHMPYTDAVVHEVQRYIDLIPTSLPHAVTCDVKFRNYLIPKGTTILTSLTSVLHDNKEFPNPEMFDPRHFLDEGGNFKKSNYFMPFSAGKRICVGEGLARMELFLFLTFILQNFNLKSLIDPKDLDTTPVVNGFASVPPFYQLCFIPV

Take `NC(=NCCCCCCN=C(N)/N=C(\N)Nc1ccc(Cl)cc1)/N=C(\N)Nc1ccc(Cl)cc1`: the compound was called inactive in [1] and in assay [3]. Moreover, the Potency in assay [2] was 39.8 µM (active); in assay [4] it was 39.8 µM (active); in assay [5], 50.1 µM (active); in assay [6] it was 15.8 µM (active); in assay [7], 31.6 µM (active); in [8], 50.1 µM (active). For the same compound, the Potency in assay [9] is 31.6 µM (active).

Consider `C1CCc2nnnn2CC1`, for which the compound was called inactive in [1], in [10], in [3], in [11] and in assay [13]. Further, the Potency entry in [12] was “inactive”.

Regarding `O=C(COc1ccc(Cl)cc1)N1CCN(Cc2ccc3c(c2)OCO3)CC1`, the Potency in [14] is 5.01 µM (active). For the same compound, the result in assay [1] and in assay [3] was inactive.

With `CCN1CCN(c2cc3c(cc2F)c(=O)c(C(=O)O)cn3C2CC2)CC1`, the compound was called inactive in assay [1] and in assay [3].

`CC(C)NC[C@@H](O)COc1cccc2ccccc12`: the outcome in assay [1], in assay [10] and in assay [3] was inactive. Further, in [12], the Potency entry is “inactive”.

Regarding `C[C@@H]1CN(CCCn2c3ccccc3c3ccccc32)C[C@H](C)N1`, in assay [14], the Potency was 3.16 µM (active).

With `CC(=O)N(O)CCCCCNC(=O)CCC(=O)N(O)CCCCCNC(=O)CCC(=O)N(O)CCCCCN`, the call in assay [1] and in assay [3] was inactive.

For `CCCCCCc1ccc(O)cc1O`, the outcome in assay [1] and in assay [3] was inactive. The Potency entry in assay [2], in [4], in assay [5], in assay [6], in [7] and in assay [8] was “inactive” each time. The Potency result in assay [15] was “inactive”.

For the compound `CCOc1ccc(Cc2nccc3cc(OCC)c(OCC)cc23)cc1OCC`, the call in assay [1] and in assay [3] was inactive.

Regarding `Oc1c(I)cc(Cl)c2cccnc12`, the result in assay [1] and in assay [3] was inactive. Besides, the Potency in assay [2] is 39.8 µM (active); in assay [16], 31.6 µM (active); in assay [9], 39.8 µM (active).

With `CCCCC1=NC2(CCCC2)C(=O)N1Cc1ccc(-c2ccccc2-c2nn[nH]n2)cc1`, the compound was classed as inactive in [1] and in [3].

With `Cc1c2oc3c(C)ccc(C(=O)N[C@@H]4C(=O)N[C@H](C(C)C)C(=O)N5CCC[C@H]5C(=O)N(C)CC(=O)N(C)[C@@H](C(C)C)C(=O)O[C@@H]4C)c3nc-2c(C(=O)N[C@@H]2C(=O)N[C@H](C(C)C)C(=O)N3CCC[C@H]3C(=O)N(C)CC(=O)N(C)[C@@H](C(C)C)C(=O)O[C@@H]2C)c(N)c1=O` (I: T[dV]P[Sar][NMeV] / II: T[dV]P[Sar][NMeV]; ester I:1-I:C, II:1-II:C; linker I:N-II:N via Actinocin(9to1)), the Potency in [16] was 0.0251 µM (active); in [7] it was 0.0501 µM (active); in assay [9], 0.005 µM (active).

In the case of `CC(C)(C(=O)c1cccnc1)c1cccnc1`, the activation in assay [17] is -12.9%.

For `Cc1cc(=O)n(-c2ccccc2)n1C`, the result in assay [1] and in [3] was inactive.

With `CCCC1O[C@@H]2C[C@H]3[C@@H]4CCC5=CC(=O)C=C[C@]5(C)[C@H]4[C@@H](O)C[C@]3(C)[C@]2(C(=O)CO)O1` (stereo not given in full), the result in [13] was inactive.

As for `C[C@@H]1C(=O)NC2=Nc3cccc(Cl)c3CN21`, the compound was called inactive in assay [10], in assay [11] and in assay [13]. Moreover, the Potency result in assay [12] was “inactive”.

On to `CC(=O)Nc1c(I)cc(I)c(C(=O)O)c1I`, for which the compound was classed as inactive in [1] and in assay [3].

Regarding `Nc1cc(Cl)c(NC2=NCCN2)c(Cl)c1`, the outcome in assay [10] and in [13] was inactive. Besides, in [12], the Potency entry was “inactive”.

For the compound `CN1[C@@H]2CC[C@H]1CC(OC(=O)c1c[nH]c3ccccc13)C2` (stereo not given in full), the outcome in assay [10] and in assay [13] was inactive.

With `C[C@]12CC[C@@H]3c4ccc(O)cc4CC[C@H]3[C@@H]1CC[C@@H]2O`, the outcome in assay [10] and in assay [13] was inactive. Besides, the Potency result in [4], in assay [5], in assay [6], in assay [7], in [8] and in assay [9] was “inactive” throughout. Further, the Potency result in assay [15] and in assay [18] was “inactive” each time.

On to `Cc1c(C(N)=O)cc([N+](=O)[O-])cc1[N+](=O)[O-]`, for which the outcome in assay [1] and in [3] was inactive.
